Sampled rows, rich in hits. Any-hit rate of the full collection: about 2.7%.
Neddyl block: inhibitors of cullin neddylation, primary screen, biochemical, TR-FRET, uHTS, NAE and Ubc12; AID 651699, 2012; calls only at 25 µM; NEDD8-conjugating enzyme Ubc12 (Homo sapiens) + NEDD8-activating enzyme E1 regulatory …; 0.58% of 360,000 active; in the data active = inhibition above about 36%
Target sequence (P61081 whole entry, looked up): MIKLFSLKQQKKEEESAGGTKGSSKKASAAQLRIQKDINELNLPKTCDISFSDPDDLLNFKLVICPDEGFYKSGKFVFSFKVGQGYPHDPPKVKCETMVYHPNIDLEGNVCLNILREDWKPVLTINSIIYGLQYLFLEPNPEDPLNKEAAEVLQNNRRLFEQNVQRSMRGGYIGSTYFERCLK
Target sequence (Q13564 whole entry, looked up): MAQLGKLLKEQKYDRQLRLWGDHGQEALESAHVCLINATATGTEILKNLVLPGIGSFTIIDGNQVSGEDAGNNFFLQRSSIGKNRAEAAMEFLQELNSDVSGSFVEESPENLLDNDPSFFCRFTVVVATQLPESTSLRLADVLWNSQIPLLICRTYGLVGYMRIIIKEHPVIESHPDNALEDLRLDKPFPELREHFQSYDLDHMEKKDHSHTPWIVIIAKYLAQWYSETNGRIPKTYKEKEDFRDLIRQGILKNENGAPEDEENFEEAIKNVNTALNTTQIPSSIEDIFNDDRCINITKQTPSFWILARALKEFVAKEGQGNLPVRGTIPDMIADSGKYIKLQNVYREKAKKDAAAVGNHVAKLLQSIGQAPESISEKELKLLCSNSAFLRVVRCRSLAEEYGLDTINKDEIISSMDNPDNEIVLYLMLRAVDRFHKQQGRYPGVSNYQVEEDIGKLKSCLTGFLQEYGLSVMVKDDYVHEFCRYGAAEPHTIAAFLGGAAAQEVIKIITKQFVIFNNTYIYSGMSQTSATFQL
FAS-TE inh: FAS thioesterase domain inhibitors, primary screen, biochemical, fluorescence intensity, uHTS | Fatty acid synthase (Homo sapiens), P49327 | recombinant FAS-TE, OMFH fluorogenic substrate, fluorescence endpoint | inhibition, % at 15 µM | 0.67% of 360,000 active | AID 602261, 2012;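 active = compounds whose normalised, plate-corrected inhibition of enzyme fluorescence in the single-dose primary screen is 50% or more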;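 note: 0% = DMSO with enzyme and 100% = substrate without enzyme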
KLK7 zymogen act: proKLK7 zymogen activators, primary screen, biochemical, fluorescence intensity; Kallikrein-7 (Homo sapiens), P49862; 0.9% of 370,000 active; activation, % at 7 µM; purified proKLK7, EDANS-DABCYL substrate fluorescence; 100% is mature enzyme control, 0% vehicle;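 active = activation above the mean of all tested compounds plus 3 SD, computed per campaign excluding outliers beyond control limits, cut at about 13% in these data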
PfG6PD inh: PfG6PD enzyme inhibitors, primary screen, biochemical, fluorescence intensity, uHTS; glucose-6-phosphate dehydrogenase-6-phosphogluconolactonase (Plasmodium falciparum 3D7); PfGluPho enzyme, NADPH resazurin-diaphorase fluorescence; inhibition, % at 20 µM; 0.78% of 350,000 active; AID 504690, 2011;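 active = inhibition reaching at least a set limit at 20 µM in the primary screen, cut at about 59% in these data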;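 note: 0% = DMSO wells with substrate and 100% = DMSO wells lacking glucose-6-phosphate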
proKLK7 act conf: proKLK7 zymogen activators, confirmation, biochemical, fluorescence intensity, triplicate. AID 686949, 2013. activation, % at 7 µM. 68% of 3,200 active. shares compounds with KLK7 zymogen act. purified proKLK7, EDANS-DABCYL substrate fluorescence; scaled: vehicle 0, mature enzyme 100;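 active = activation, as change over the incubation, above the mean of all tested compounds plus 3 SD, cut at about 13% in these data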
EDANS-DABCYL int: EDANS-DABCYL substrate optical interference, artefact control for kallikrein-7 zymogen activator project, biochemical, fluorescence intensity, high throughput; shares compounds with KLK7 zymogen act; no enzyme, 4 h; solvent 0%, active enzyme control 100%; activation, % at 7 µM; 80% of 3,200 active; AID 686952, 2013;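 active = activation above the all-compound mean plus 3 SD, ignoring values outside control-based bounds, cut at about 4.8% in these data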;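 note: value is the 4 h activation minus the activation read at time zero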
EDANS interf: counter-screen for kallikrein-7 activators: EDANS-DABCYL interference, dose response. shares compounds with KLK7 zymogen act. EDANS-DABCYL peptide fluorescence interference, no enzyme. EC50, µM. 20% of 250 active. AID 720493;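 active = compounds that raise the fluorescence signal in this interference counterscreen, with EC50 at or below 10 µM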;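 note: intact quenched peptide substrate alone read at 355 nm excitation and 520 nm emission; signal is fluorescence gain from T0 to T4 after four hours at room temperature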
An asterisk follows results filed as active; i = inactive; · = no result given; + = active, no number.

SMILES | Neddyl block | FAS-TE inh | KLK7 zymogen act | PfG6PD inh | proKLK7 act conf | EDANS-DABCYL int | others
CCN(CC)C(=O)CC[C@H]1CC[C@]2(CCCN(C(=O)c3ccccc3)C2)O1 | · | · | 0.1 | · | · | ·
Cc1ccc2nc(-c3ccc(NC(=O)CSc4nnc(-c5cc(C)[nH]n5)n4N)cc3)sc2c1 | · | · | 32.6* | · | -2.6 | -38.5
CC(C(=O)NC1CCCCC1)N1C(=O)C2C3C=CC(C3)C2C1=O (stereo unspecified) | i | -3.1 | 0.3 | 5.5 | · | ·
CCCCC1(C)Nc2ccccc2-c2nc3ccccc3n21 (stereo unspecified) | · | 3.7 | 62.5* | 33.6 | -11.0 | -12.3
CCOc1ccc(-c2cc(C(=O)NCCCn3ccnc3)c3ccccc3n2)cc1 | · | -13.0 | -16.1 | 10.6 | · | ·
CCn1c(/C=C/c2cc[n+](C)cc2)nc2ccccc21 | i | -1.6 | 56.8* | -4.1 | 59.1* | 62.2*
O=C1c2[nH]c3ccccc3c2CC1N1C(=O)c2ccccc2C1=O (stereo unspecified) | i | -7.9 | 29.8* | -0.6 | 18.5* | 17.7*
O=C(CCc1ccccc1)N[C@H]1[C@H](O)CCC[C@@]12C(=O)N(Cc1ccccc1)c1ccc(-c3ccccc3)cc12 | · | · | 0.8 | · | · | ·
COc1ccc(-c2c(-c3ccc(S(C)(=O)=O)cc3)sc3ccc(OC)cc23)cc1 | i | 21.6 | -15.1 | 4.9 | · | ·
COc1ccc(-c2coc3c(CN4CCCCC4C)c(O)ccc3c2=O)cc1 (stereo unspecified) | · | -5.4 | 45.7* | 4.3 | 69.4* | 57.8*
Cc1c(C2(O)CCCCC2)[nH]c2cnccc12 | · | -13.4 | 77.3* | 0.2 | 23.8* | 13.9* | EDANS interf=>69.5
C=CCN(CC=C)Cc1c(O)ccc2c(=O)c(-c3ccccc3)coc12 | · | -2.5 | 37.6* | 4.0 | 25.6* | 28.6*
CC(=O)Oc1cc(OC(C)=O)c2c(C)cc(=O)oc2c1 | · | -7.2 | 49.9* | 6.1 | 550.3* | 533.8*
CC1CCN(C(=O)CN2c3cccc4cccc(c34)S2(=O)=O)CC1 | + | -4.1 | 17.5* | 4.1 | 9.3 | 7.1*
CCSc1nc2ccccc2n1Cc1ccccc1F | i | 6.4 | 0.6 | -13.2 | · | ·
CC(C)CNS(=O)(=O)/C=C/c1ccc(F)cc1CNC(=O)OC(C)(C)C | · | · | 0.3 | · | · | ·
CCOc1cc(C2C(C(=O)N3CCCCC3)=C(C)NC3=C2C(=O)CCC3)cc(Br)c1O (stereo unspecified) | i | -0.9 | 14.7* | -9.3 | 8.4 | 15.4*
CCCc1cc(NCCCN2CCOCC2)n2c(nc3ccccc32)c1C#N | · | -2.7 | -11.3 | 21.0 | · | ·
CCOc1ccc2nc3sc(C(=O)N4CCOCC4)c(N)c3cc2c1 | · | 0.2 | 13.0* | 46.1 | 8.1 | 6.6*
CCOC(=O)c1cnn2c(C)cc(-c3ccc(F)cc3)nc12 | · | -1.7 | 25.6* | -9.0 | -3.8 | 17.0*
NC(=O)c1ccsc1NC(=O)COC(=O)c1cc(Cl)ccc1O | i | -4.8 | 75.5* | -8.3 | 89.9* | 91.3*
CN(C)c1ccc(/C=C/CNC[C@H]2O[C@@H](n3ccc(N)nc3=O)[C@H](O)[C@@H]2O)cc1 | i | -7.9 | 0.3 | 6.0 | · | ·
Cc1ccc2nc(-c3ccc(NC(=O)CSc4nnc(-c5cccc(Cl)c5)n4Cc4ccco4)cc3)sc2c1 | · | · | 70.2* | · | -20.8 | -29.7
CCC1CCCCN1Cc1c(O)ccc2c(=O)c(-c3ccccc3)coc12 (stereo unspecified) | · | -3.8 | 37.8* | -4.4 | 54.7* | 32.7*
CN(C)C(=O)c1cccc(-c2cnc3cccnn23)c1 | · | -7.9 | 45.1* | · | 59.5* | 59.2*
SMILES | Neddyl block | FAS-TE inh | KLK7 zymogen act | PfG6PD inh | proKLK7 act conf | EDANS-DABCYL int | others
COc1cc(/C=N/NC(=O)c2c(C)nc3ccc(Cl)cn23)cc(OC)c1OC | i | -5.3 | 36.2* | 6.8 | 18.6* | 14.1* | EDANS interf=i
C[C@@H]1CCCCO[C@H](CN(C)S(=O)(=O)c2cn(C)cn2)[C@@H](C)CN([C@H](C)CO)C(=O)c2cc(NC(=O)CCCN(C)C)ccc2O1 | · | · | 0.1 | · | · | ·
CCOC(=O)N1CCN(C(=O)c2cccn3c(=O)c4sccc4nc23)CC1 | · | -9.0 | 73.3* | 6.5 | 63.3* | 69.1*
O=C(OCC(=O)N1CCCC1=O)c1cc(Cl)ccc1O | i | -3.9 | 32.4* | -5.8 | 31.5* | 32.1*
O=c1nc(-c2ccccc2Cl)c2cc(F)ccc2[nH]1 | · | -7.8 | 19.0* | -4.2 | 31.0* | 26.2* | EDANS interf=i
C=CCN1C(=O)[C@@H](CC(=O)N2CCOCC2)[C@]2(C(=O)OCC)CCCCC/C=C/12 | · | · | -0.1 | · | · | ·
O=C(Nc1ccc(S(=O)(=O)N2CCOCC2)cc1)C1CC1 | i | -3.7 | -1.1 | -12.7 | · | ·
Cc1cc(-c2ccc(C(=O)O)s2)cnc1N | i | -8.9 | 31.1* | -9.3 | 61.4* | 69.6*
CCOCCCn1c(=NC(C)=O)c(C#N)cc2c(=O)n3cccc(C)c3nc21 | · | 24.8 | 11.6 | 22.7 | · | ·
O=C(CNc1ccc2ccccc2c1)N/N=C/c1ccc([N+](=O)[O-])o1 | i | 3.5 | -1.4 | 23.7 | · | ·
COC(=O)C1=CN(c2ccc(C(C)(C)C)cc2)C(N)=C(C#N)C1c1cccc2ccccc12 (stereo unspecified) | i | · | -0.8 | · | · | ·
Cc1cc2cc3c(=O)[nH]c(=O)nc-3n(CC(O)C(O)C(O)CO)c2cc1C (stereo unspecified) | · | -2.6 | 47.6* | 4.2 | 61.4* | 70.5*
Cc1ccc(-c2nc(NC(=O)c3ccc(S(=O)(=O)N(CCC#N)CCC#N)cc3)sc2-c2ccccc2)cc1 | i | 4.5 | 0.4 | -8.8 | · | ·
COC(=O)[C@]12C[C@H](CC(=O)N3CCCCC3)C(=O)N(CCc3ccc(OC)c(OC)c3)C1=C[C@H](C1CCCC1)O[C@@H]2C | · | · | 0.7 | · | · | ·
COCC(=O)Nc1ccc(-c2cn3cccnc3n2)cc1 | · | -6.8 | 25.2* | -9.6 | 62.7* | 80.8*
O=c1c2cc3cc4c(cc3nc2ncn1CCc1ccccc1)OCO4 | · | · | -1.3 | · | · | ·
COC(=O)C1CN(C2CC2)CCS(=O)(=O)N1Cc1cn(Cc2ccc(Cl)cc2)nn1 (stereo unspecified) | · | · | 0.6 | · | · | ·
COCCn1c(=NC(=O)c2ccc(S(=O)(=O)N3CCc4ccccc4C3)cc2)sc2cc(S(N)(=O)=O)ccc21 | i | 35.2 | 304.8* | -6.7 | 63.0* | 80.0*
O=C(Cc1ccc(S(=O)(=O)N2CCOCC2)s1)N1CCN(S(=O)(=O)c2cccc([N+](=O)[O-])c2)CC1 | i | 37.4 | -0.4 | -6.5 | · | ·
COC(=O)C1C(O)=C(C=Nc2ccccc2)C(=O)CC1(C)C (stereo unspecified) | i | -3.6 | -0.3 | 9.1 | · | ·
CCCN1CCN(CCCNC(=O)c2cc3c(=O)[nH]c4ccc(C)cc4c3s2)CC1 | · | -3.8 | 21.4* | 24.4 | -16.5 | -14.3
CCC(Oc1ccc2c(c1)C(=O)CC(C)(C)O2)C(=O)NCCN1CCCCCC1 (stereo unspecified) | · | -5.6 | 129.4* | 1.6 | 48.6* | 44.0*

Compound activity as filed in PubChem BioAssay.
